Data as given in PubChem BioAssay (NCI).
The panel holds about 79,000 compounds, 15% with a hit somewhere; the sample as a whole holds those more often. Activity calls are given as the source filed them. No stated cut-off is given here; in the data, active means growth inhibition above about 70%; inactive means the rest.

Key:
[1] = NCI Yeast Anticancer Drug Screen. Data for the rad52 strain (AID 147);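 further: 0% = growth of vehicle-treated control cultures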; details: S. cerevisiae rad52 mutant growth inhibition, active compounds read high
Method in brief: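 Genetically altered yeast (DNA damage repair defect) treated with compound; inhibition calculated relative to vehicle.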

[2] = NCI Yeast Anticancer Drug Screen. Data for the wt1 strain (AID 149);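 further: 0% = growth of vehicle-treated wt1 cultures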; details: S. cerevisiae wt1 strain (SPY 50644) growth inhibition, active compounds read high
Method in brief: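 Using yeast strain wt1, compound-induced growth inhibition was determined against vehicle-treated cultures.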

[3] = NCI Yeast Anticancer Drug Screen. Data for the rad50EPP+ strain (AID 151);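 further: 0% = growth of vehicle-treated control cultures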; details: S. cerevisiae rad50 mutant strain, active compounds read high
Method in brief: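 Strain rad50EPP+; compound exposure; % growth inhibition vs vehicle.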

[4] = NCI Yeast Anticancer Drug Screen. Data for the mgt1 strain (AID 153); details: S. cerevisiae mgt1 mutant growth inhibition, active compounds read high
Method in brief: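 Read-out: yeast growth inhibition vs vehicle control. Strain mgt1, drawn from a panel altered in DNA damage repair or cell cycle control.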

[5] = NCI Yeast Anticancer Drug Screen. Data for the rad50 strain (AID 155);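 further: 0% = growth of vehicle-only cultures of the same strain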; details: S. cerevisiae rad50 strain growth inhibition, active compounds read high
Method in brief: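 Relative growth inhibition (compound vs vehicle) was measured in yeast with a defined repair-gene alteration.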

[6] = NCI Yeast Anticancer Drug Screen. Data for the mec2-1 strain (AID 157); details: S. cerevisiae mec2-1 strain, active compounds read high
Method in brief: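 Cells of the genetically defined mec2-1 yeast strain are incubated with test compound. Inhibition of growth is calculated against vehicle-treated controls.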

[7] = NCI Yeast Anticancer Drug Screen. Data for the rad14 strain (AID 159);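 further: 0% = growth of vehicle-treated control cultures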; details: S. cerevisiae rad14 strain growth inhibition, active compounds read high
Method in brief: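 Screen for anticancer potential: a yeast strain altered in DNA damage repair is grown with compound, and reduced growth is quantified against vehicle controls.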

[8] = NCI Yeast Anticancer Drug Screen. Data for the sgs1 mgt1 strain (AID 161);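 further: 0% = growth of cultures given vehicle only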; details: S. cerevisiae sgs1 mgt1 strain, active compounds read high
Method in brief: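 Mutant yeast exposed to compound; growth scored against vehicle-only wells.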

[9] = NCI Yeast Anticancer Drug Screen. Data for the CLN2oe strain (AID 163);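 further: 0% = growth of vehicle-only control cultures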; details: S. cerevisiae CLN2oe strain, active compounds read high
Method in brief: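 Strain altered in cell-cycle control, incubated with compound; growth compared to solvent-treated controls.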

[10] = NCI Yeast Anticancer Drug Screen. Data for the cln2 rad14 strain (AID 165);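 further: 0% = growth equal to vehicle treated cultures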; details: S. cerevisiae cln2 rad14 strain, active compounds read high
Method in brief: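 The screen exposed genetically defined yeast (cln2 rad14) to test compounds and scored growth inhibition relative to vehicle-treated controls.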

[11] = NCI Yeast Anticancer Drug Screen. Data for the bub3 strain (AID 167); details: S. cerevisiae bub3 mutant strain, active compounds read high
Method in brief: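 Screening used yeast with an engineered genetic alteration affecting cell cycle control. Compound-exposed cultures were compared with vehicle cultures, and reduced growth was taken as inhibition.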

[12] = NCI Yeast Anticancer Drug Screen. Data for the wt2 strain (AID 169);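 further: 0% = growth of vehicle-treated yeast cultures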; details: S. cerevisiae wt2 strain growth inhibition, active compounds read high
Method in brief: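 Steps: yeast strain treated with compound; growth recorded; inhibition calculated relative to cultures given vehicle alone.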

[13] = NCI Yeast Anticancer Drug Screen. Data for the sgs1 strain (AID 173);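 further: 0% = growth of vehicle-only control cultures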; details: S. cerevisiae sgs1 mutant, active compounds read high
Method in brief: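 Inhibition of yeast growth served as the measure. The mutant strain was treated with each compound, and growth was normalised to cultures receiving vehicle alone.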

[14] = NCI Yeast Anticancer Drug Screen. Data for the mlh1 rad18 strain (AID 175); details: S. cerevisiae mlh1 rad18 strain growth inhibition, active compounds read high
Method in brief: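 Compound-treated yeast growth, normalised to vehicle controls. Strain bears defined DNA repair mutations.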

[15] = NCI Yeast Anticancer Drug Screen. Data for the rad18 strain (AID 177); details: S. cerevisiae rad18 mutant growth inhibition, active compounds read high
Method in brief: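 Inhibition values reflect reduced yeast growth compared with vehicle-treated controls, using a strain engineered with a DNA damage repair defect.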

[16] = NCI Yeast Anticancer Drug Screen. Data for the mlh1 strain (AID 171);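 further: 0% = growth of vehicle-treated control cultures of the same strain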; details: S. cerevisiae mlh1 strain growth inhibition, active compounds read high
Method in brief: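 Yeast screen: mutant strain plus compound, growth scored against vehicle control wells.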

[17] = at 5.0 µM (retest, dose inferred, filed as 0.5)
[18] = at 50.0 µM (retest, dose inferred, filed as 5.0)

Measured: growth inhibition

Cc1ccc(NC(c2ccccc2)c2ccc3cccnc3c2O)cc1 (stereo unspecified)
active: [8]; at 50.0 µM 79.7%
inactive: [1]; at 1.2 µM -1% | [1]; at 3.7 µM 0% | [1]; at 11.0 µM -1% | [1]; at 33.0 µM -1% | [1]; at 100.0 µM -2% | [2]; at 1.2 µM 1% | [2]; at 3.7 µM 4% | [2]; at 11.0 µM 4% | [2]; at 33.0 µM 1% | [2]; at 100.0 µM 1% | [3]; at 1.2 µM -3% | [3]; at 3.7 µM -1% | [3]; at 11.0 µM -4% | [3]; at 33.0 µM -3% | [3]; at 100.0 µM -2% | [4]; at 1.2 µM 0% | [4]; at 3.7 µM 2% | [4]; at 11.0 µM 1% | [4]; at 33.0 µM 2% | [4]; at 100.0 µM 0% | [5]; at 1.2 µM 1% | [5]; at 3.7 µM -2% | [5]; [17] 18% | [5]; at 11.0 µM 6% | [5]; at 33.0 µM -2% | [5]; [18] 29% | [5]; at 50.0 µM 67.1% | [5]; at 100.0 µM -3% | [6]; at 1.2 µM 1% | [6]; at 3.7 µM 2% | [6]; [17] 5% | [6]; at 11.0 µM 1% | [6]; at 33.0 µM 2% | [6]; [18] 6% | [6]; at 50.0 µM 50.6% | [6]; at 100.0 µM 12% | [7]; at 1.2 µM 0% | [7]; at 3.7 µM -1% | [7]; at 11.0 µM 1% | [7]; at 33.0 µM -26% | [7]; at 100.0 µM 2% | [8]; [17] 9% | [8]; [18] 10% | [9]; at 1.2 µM 0% | [9]; at 3.7 µM -1% | [9]; at 11.0 µM 0% | [9]; at 33.0 µM 2% | [9]; at 100.0 µM 5% | [10]; [17] 48% | [10]; [18] 45% | [10]; at 50.0 µM 59.9% | [11]; at 1.2 µM -8% | [11]; at 3.7 µM -1% | [11]; [17] -18% | [11]; at 11.0 µM -31% | [11]; at 33.0 µM 8% | [11]; [18] -3% | [11]; at 50.0 µM 56.5% | [11]; at 100.0 µM 3% | [12]; at 1.2 µM 0% | [12]; at 3.7 µM 1% | [12]; at 11.0 µM -1% | [12]; at 33.0 µM -1% | [12]; at 100.0 µM -2% | [13]; at 1.2 µM 2% | [13]; at 3.7 µM 3% | [13]; at 11.0 µM 3% | [13]; at 33.0 µM 0% | [13]; at 100.0 µM -3% | [14]; [17] 5% | [14]; [18] 10% | [14]; at 50.0 µM 33% | [15]; at 1.2 µM -15% | [15]; at 3.7 µM 3% | [15]; at 11.0 µM -10% | [15]; at 33.0 µM -2% | [15]; at 100.0 µM -12%

CN(C)Cc1cc(N=Nc2ccc(Cl)cc2)ccc1OC(=O)c1ccccc1
inactive: [1]; at 1.2 µM 1% | [1]; at 3.7 µM 3% | [1]; at 11.0 µM 1% | [1]; at 33.0 µM 7% | [1]; at 100.0 µM 17% | [2]; at 1.2 µM 1% | [2]; at 3.7 µM 1% | [2]; at 11.0 µM 3% | [2]; at 33.0 µM 3% | [2]; at 100.0 µM -1% | [3]; at 1.2 µM 4% | [3]; at 3.7 µM 7% | [3]; at 11.0 µM 20% | [3]; at 33.0 µM 22% | [3]; at 100.0 µM 41% | [4]; at 1.2 µM 0% | [4]; at 3.7 µM 1% | [4]; at 11.0 µM 5% | [4]; at 33.0 µM 48% | [5]; at 1.2 µM 1% | [5]; at 3.7 µM 1% | [5]; [17] -10% | [5]; at 11.0 µM 1% | [5]; at 33.0 µM 5% | [5]; [18] 10% | [5]; at 100.0 µM 11% | [6]; at 1.2 µM -3% | [6]; at 3.7 µM 3% | [6]; [17] -2% | [6]; at 11.0 µM -2% | [6]; at 33.0 µM 3% | [6]; [18] 47% | [6]; at 100.0 µM 42% | [7]; at 1.2 µM -1% | [7]; at 3.7 µM -2% | [7]; at 11.0 µM 1% | [7]; at 33.0 µM 14% | [7]; at 100.0 µM 51% | [8]; [17] 38% | [8]; [18] 48% | [9]; at 1.2 µM 3% | [9]; at 3.7 µM -1% | [9]; at 11.0 µM 1% | [9]; at 33.0 µM 0% | [9]; at 100.0 µM 5% | [10]; [17] -20% | [10]; [18] 51% | [11]; at 1.2 µM -2% | [11]; at 3.7 µM -2% | [11]; [17] -15% | [11]; at 11.0 µM -4% | [11]; at 33.0 µM 5% | [11]; [18] 54% | [11]; at 100.0 µM 23% | [12]; at 1.2 µM 1% | [12]; at 3.7 µM 2% | [12]; at 11.0 µM 6% | [12]; at 33.0 µM 21% | [12]; at 100.0 µM 52% | [16]; at 1.2 µM 2% | [16]; at 3.7 µM 2% | [16]; at 11.0 µM 4% | [16]; at 33.0 µM 31% | [16]; at 100.0 µM 67% | [14]; [17] -9% | [14]; [18] 61% | [15]; at 1.2 µM 1% | [15]; at 3.7 µM 1% | [15]; at 11.0 µM -16% | [15]; at 33.0 µM 17% | [15]; at 100.0 µM 58%
active: [4]; at 100.0 µM 82% | [5]; at 50.0 µM 90.3% | [6]; at 50.0 µM 97.2% | [8]; at 50.0 µM 98.3% | [10]; at 50.0 µM 97% | [11]; at 50.0 µM 98.5% | [14]; at 50.0 µM 98.5%
